Laboratory results reported in PubChem BioAssay AID651673 (Broad Institute, 2012).
This is one part of the list. The source made the active and inactive calls.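 Rule for the calls: active = signal drop giving an AC50 within twice the top valid tested concentration of each sample (actives reach about 35 µM in these data); inactive = activity opposite to expected, plus the rest.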

Test: DNA binding of candidate compounds, dose response, artefact control for RAD54 inhibitor project, biochemical, fluorescence polarization, cherry-pick (AID 651673);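 note: polarization loss reports compound binding to salmon sperm DNA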
Details: Acridine orange-DNA displacement, 20 min; series mostly up to 35 µM

outcome, inactive:
CCN(CC)CCCNC(=O)c1cc2c(=O)[nH]c3ccc(C)cc3c2s1
COc1ccccc1C(=O)C(O)c1ccccc1OC (stereo not drawn)
CCn1c(=N)c(C(=O)NCCCOC)cc2c(=O)n3cccc(C)c3nc21
Cc1nc2ccccc2c2oc(C(=O)NCCCN3CCC(C)CC3)cc12
Cc1cc2oc3ccc(NCCC4CCCN4C)cc3c(=O)c2cc1C (stereo not drawn)
CN(C)CCN(C(=O)CN1C(=O)c2ccccc2C1=O)c1nc2cc3c(cc2s1)OCCO3
O=C(NCCCN1CCOCC1)c1cnn2c(-c3ccccc3)cc(-c3ccccc3)nc12
CCOCCCNC(=S)Nc1ccc2nc(N3CCN(CC)CC3)cc(C)c2c1
CC1CCc2sc3nc(N4CCN(CCO)CC4)n4ncnc4c3c2C1 (stereo not drawn)
COc1cccc2sc3cc(NCC[C@@H]4CCCN4C)ccc3c(=O)c12
c1ccc(-c2nnc(SCc3nc4ccccc4[nH]3)o2)cc1
CCN(CC)CCn1c2ccc(Cl)cc2c2nc(C)sc21
COc1ccc(C(=O)Nc2cc(C)c(NC(=O)c3ccccc3OC)cn2)cc1
CCOC(=O)C1C(=O)NC(N2CCN(c3ccccc3)CC2)=NC1c1ccco1 (stereo not drawn)
COc1ccc(CCn2c(=N)c(C(=O)NCC3CCCO3)cc3c(=O)n4cccc(C)c4nc32)cc1OC (stereo not drawn)
COC(=O)c1c(NC(=O)c2ccc(S(=O)(=O)N3CCOCC3)cc2)sc2c1CCN(C(C)C)C2
CN1CCN(CCCNC(=O)c2cc3c(=O)oc4ccccc4c3s2)CC1
Cc1cccn2c(=O)c3cc(C#N)c(=O)n(CCCN4CCOCC4)c3nc12
